Data as given in PubChem BioAssay AID1851 (National Center for Advancing Translational Sciences (NCATS), 2009).
Hit rate of the full screen: of about 16,000 compounds, about 5,100 (32%) were called active. About 25% were inconclusive and are not listed. The call rests on the fitted dose curve; in most records, active means well fitted curve in the direction sought with a large enough effect; inconclusive means small, poorly fitted or top-dose-only effect, or effect the other way; inactive means no such curve, though single readings can be large or run the other way. The list shows a part of the results.

Biological target: Cytochrome P450 3A4 (Homo sapiens) (UniProt P08684)
Sequence (P08684 whole entry, looked up): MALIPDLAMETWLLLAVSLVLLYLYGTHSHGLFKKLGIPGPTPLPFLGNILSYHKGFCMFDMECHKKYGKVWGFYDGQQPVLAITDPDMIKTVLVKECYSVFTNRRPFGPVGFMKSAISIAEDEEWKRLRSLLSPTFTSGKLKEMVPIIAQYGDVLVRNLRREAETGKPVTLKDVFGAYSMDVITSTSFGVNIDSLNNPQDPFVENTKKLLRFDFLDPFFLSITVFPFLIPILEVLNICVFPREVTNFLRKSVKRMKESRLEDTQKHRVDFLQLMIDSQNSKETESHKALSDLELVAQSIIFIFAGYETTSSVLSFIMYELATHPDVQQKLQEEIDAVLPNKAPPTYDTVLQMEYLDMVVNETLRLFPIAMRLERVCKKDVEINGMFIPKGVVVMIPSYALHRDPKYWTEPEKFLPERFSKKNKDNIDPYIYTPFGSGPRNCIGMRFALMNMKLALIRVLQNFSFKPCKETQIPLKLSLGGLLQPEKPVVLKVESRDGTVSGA
Test: Cytochrome panel assay with activity outcomes
Settings: recombinant CYP, pro-luciferin dealkylation, luminescence, p450-cyp3a4; series mostly up to 57.1 µM; activity, negative = inhibition: at the top concentration
On the % scale 0 is the no-effect control and ±100 the full control effect.

Structure (SMILES) | activity, negative = inhibition | AC50
O[C@H](CNc1ccccn1)c1ccccc1 | -27.1% [at 11.4 µM] (inactive) | –
Nc1nc(Sc2ccc([N+](=O)[O-])c3nonc23)c2[nH]cnc2n1 | -24.7% [at 11.4 µM] (inactive) | –
Cc1cc(C)n(-c2ccc(Cl)c(C(=O)O)n2)n1 | -24.8% (inactive) | –
O=C(N/N=C/c1c[nH]c2ccccc12)c1cc(-c2ccc(-c3ccccc3)cc2)n[nH]1 | -5.85% [at 2.29 µM] (inactive) | –
CC(C)(Oc1ccc(CCNC(=O)c2ccc(Cl)cc2)cc1)C(=O)O | -9.06% [at 25.6 µM] (inactive) | –
N=C(N)SCc1nc2ccccc2c(=O)n1-c1ccccc1Cl | -15.4% [at 2.29 µM] (inactive) | –
Cc1cc(NC(=O)c2cccc(F)c2)no1 | -14.9% (inactive) | –
CCC(C)(C)N=C(NC#N)Nc1cccnc1 | – | 5.01 µM (active)
Oc1ccccc1CNCc1ccccc1O | -7.01% [at 11.4 µM] (inactive) | –
Cc1c(NC(=O)CN2C(=O)C3C4C=CC(C4)C3C2=O)c(=O)n(-c2ccccc2)n1C (stereo not given) | – | 22.4 µM (active)
CN1CCN(c2ncc3nc(-c4cccs4)c(=O)n(-c4ccccc4)c3n2)CC1 | – | 31.6 µM (active)
COC(=O)[C@H](C)NC(=O)C/C=C\[C@@H](C)[C@H]1C=C[C@H](O)[C@@H](CO)O1 | -25.2% [at 11.4 µM] (inactive) | –
O=C1C=C(Nc2nc(C(=O)O)cc(=O)[nH]2)c2ccccc2C1=O | -12.4% [at 11.4 µM] (inactive) | –
COc1cc(C2C(C#N)=C(N)OC3=C2C(=O)CCC3)c([N+](=O)[O-])cc1OC (stereo not given) | – | 11.2 µM (active)
CCC(C)C(NC(=O)OCc1ccccc1)C(=O)OCN1C(=O)c2ccccc2C1=O (stereo not given) | – | 7.08 µM (active)
Oc1ccc(Cl)cc1Cc1cc(Cl)cc(Cc2cc(Cl)ccc2O)c1O | -24.4% [at 11.4 µM] (inactive) | –
Cc1[nH]c(N)nc(=S)c1CCC(=O)O | -2.07% [at 11.4 µM] (inactive) | –
CC1=NN(c2ccccc2)C(=O)C1C(=O)c1ccc(Cl)cc1 (stereo not given) | -25.5% (inactive) | –
CN1C(=O)C[C@H](c2ccccc2)C1=O | -5.93% [at 25.6 µM] (inactive) | –
Cc1cc(C)c[n+](CC(=O)c2cc3ccccc3oc2=O)c1 | -13.7% (inactive) | –

Structure (SMILES) | activity, negative = inhibition | AC50
CN1CCN(c2ncc3nc(-c4cn(C)c5ccccc45)c(=O)n(CCc4ccccc4)c3n2)CC1 | – | 15.8 µM (active)
CCn1c(CSCc2ccc(C)cc2)nnc1SCC(=O)NCc1ccccc1 | – | 7.94 µM (active)
CN(C)CC(CN(C)C)c1ccccn1 | -2.93% [at 11.4 µM] (inactive) | –
N#Cc1ccccc1-c1ccc2ncnc(NC3CC3)c2c1 | – | 2 µM (active)
CCOC(=O)CC(=O)CSc1nc(-c2ccccc2)cc(-c2ccc(Cl)cc2)c1C#N | – | 17.8 µM (active)
COc1ccc(-c2nc(NC(=O)c3ccccc3)sc2-c2ccc([N+](=O)[O-])cc2)cc1 | 12.5% [at 2.29 µM] (inactive) | –
CCn1c(SCC(=O)Nc2ccc3c(c2)OCCO3)nc2c(c1=O)SC(C)C2 (stereo not given) | – | 10 µM (active)
CN(C)C(=O)c1ccc(-c2cncnc2N2CCNCC2)cc1 | -25.5% (inactive) | –
CC(C)(C)OC(=O)[C@H]([C@@H]1N[C@@H](C(=O)O)C(C)(C)S1)N1C(=O)c2ccccc2C1=O | -8.52% [at 11.4 µM] (inactive) | –
Cc1ccc(-c2ccc(CCC(=O)O)o2)cc1 | -10.7% (inactive) | –
CC1CCN(C(NC(=O)c2ccco2)C(=O)c2ccccc2)CC1 (stereo not given) | -24.8% (inactive) | –
c1ccc(CNc2ccnc(-c3ccc4c(c3)OCO4)n2)cc1 | – | 0.794 µM (active)
N#Cc1cccc(-c2nc(NCc3cccs3)c3ccccc3n2)c1 | – | 3.98 µM (active)
Cc1ccc(C(=O)Nc2ccccc2Oc2ccccc2)cc1[N+](=O)[O-] | -22.4% (inactive) | –
COc1ccc(NC(=O)CSc2nc3ccccc3c(=O)n2CCC(=O)N2CCCCC2)cc1 | – | 2 µM (active)
Cc1cc2nc(C3CCCN(C(=O)NCc4ccccc4)C3)[nH]c2cc1C (stereo not given) | – | 10 µM (active)
CCS(=O)(=O)N1CCC(C(=O)NCc2ccccc2OC)CC1 | 4.92% [at 11.4 µM] (inactive) | –
Cc1cc(=O)n2c3ccccc3n(CC(O)CN3CCCCC3)c2c1C#N (stereo not given) | 8.05% (inactive) | –
C[C@@H](c1ccccc1)N1C(=O)[C@H]2[C@H]3[C@H](O)[C@H](O)C/C(=N/OC[C@@H](O)COCc4ccco4)[C@@H]3CC[C@@H]2C1=O | – | 3.16 µM (active)
Nc1ccc(N=Nc2c(S(=O)(=O)O)cc3ccccc3c2S(=O)(=O)O)cc1 | 5.34% [at 11.4 µM] (inactive) | –
